# Measured values: PubChem BioAssay (NCI)
# “And” between values parts separate entries of the source, which are not always exact repeats. Identical values can stand only once. About 83,000 compounds went through this panel and 20% of them were active in at least one assay; those are over-represented in the sample as a whole.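 Negative percent growth values reflect cell death: -40 means 40% of the cells present at the start died, and -100 means all died.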 Unmarked numbers belong to inactive results. The source made the active and inactive calls. How the source made its calls: active means growth percent below 10; inactive means the rest.
# Tested on: HL-60(TB) leukemia
# Assay: NCI-60 one-dose screen, 48 h (100 = growth as untreated, 0 = no growth, -100 = all killed)
# Conditions: 10 µM unless noted
row,Structure (SMILES),growth
1,COc1cc(/C=N/NC(=O)c2ccccc2Nc2cccc(C(F)(F)F)c2)ccc1O,26.9%
2,Cc1ccc(N=C2CSc3nnc(-c4csc5c4CCCC5)n3N2)cc1,-25.4% (active)
3,O=Nc1c(O)c(Cl)cc2ccccc12,42.7%
4,CC(=O)Nc1ccc(CC[C@H]2CCC/C=C/[C@@H]3C[C@H](O)C[C@H]3[C@H](O)/C=C/C(=O)O2)cc1,-9.6% (active)
5,CC(=O)Nc1ccc(S(=O)(=O)Nc2cccc(-c3nc(-c4ccc(NC(=O)c5cccnc5)cc4Cl)no3)c2)cc1,24%
6,CCC(C)C1(C2CCCC2)NC(=O)NC1=O (stereo not given),63.4% and 98.2%
7,CCCC(=O)Oc1ccc(/C(=C(\C)c2ccc(OC)cc2)c2ccc(OCCN3CCCCC3)cc2)cc1,89.6%
8,O=S(=O)(NCCNc1cc(-c2cn(-c3ccccc3)nc2-c2cccc(O)c2)ccn1)c1ccc(Cl)cc1,15.3%
9,CCOC(=O)c1c(C)c2c(n1C)CSc1cc(C(=O)c3ccccc3)c(=O)[nH]c1-2,74.7% [100 µM]
10,Nc1nc(Nc2cc(Cl)cc(Cl)c2)nn1S(=O)(=O)c1ccc2ccccc2c1,88.6%
11,COc1ccc(NC(=O)c2cc3ccccc3nc2Nc2cc(OC)c(OC)c(OC)c2)cc1,67.3%
12,CCc1ccc(Oc2cn[nH]c2-c2ccc(OCCc3ccc(F)cc3)cc2O)cc1,111%
13,C#Cc1cccc(NC(=O)Nc2ccc(NC(=O)CCl)cc2)c1,0.172% [8.25 µM] (active)
14,C#CC[C@@H]1C[C@]2(C)[C@H]3CC=C4[C@H]5[C@@H](C)[C@H](C)CC[C@]5(C(=O)NCCCCN)CC[C@@]4(C)[C@]3(C)CC[C@H]2C(C)(C)[C@H]1OC(C)=O,21.3%
15,CC(=O)Nc1nc2ccc(NS(=O)(=O)c3cccc4c(N(C)C)cccc34)cc2[nH]1,27.8%
16,COC1(OC)C2(Cl)C=C(c3ccccc3)C1(Cl)C(Cl)=C2Cl (stereo not given),83.7%
17,O=C(NNc1nccc(Nc2ccc(S(=O)(=O)Nc3ccncc3)cc2)n1)c1ccccc1,119%
18,CCOC(=O)CC[C@H](NC(=O)c1ccc(NC)c2ccccc12)C(=O)OCC,105%
19,O=C1C=CC2(NN=C(c3ccccc3)N2c2ccccc2)c2cccc(O)c21 (stereo not given),29.8%
20,CC(=O)O[C@H]1CC[C@]2(C)C3=C(C(=O)C[C@H]2C1(C)C)[C@]1(C)CC[C@H]([C@H](C)CCC(=O)O)[C@@]1(C)CC3=O,108%

row,Structure (SMILES),growth
1,CCc1ccccc1-n1c(-c2ccc(Cl)cc2)cc(-c2ccc(Cl)cc2)c(C#N)c1=O,82.7%
2,[2H]c1nc(Nc2ncc(F)c(-c3cc(F)c4nc(C)n(C(C)C)c4c3)n2)c([2H])c([2H])c1CN1CCN(C([2H])([2H])C([2H])([2H])[2H])CC1,34.6%
3,O=C(/C=C/c1c(Cl)nc2sccn12)c1nccs1,81.5%
4,CCN(CC)c1ccc2c(c1)Oc1nc(N)c(C#N)c(N)c1C2Sc1ccc(SC)cc1 (stereo not given),-31.7% (active)
5,O=C(O)COCC(=O)O,102%
6,FC(F)(F)c1cccc(Nc2ccccc2)c1,92.7%
7,O=C(c1ccccc1)c1cc2ccccc2oc1=O,64.6%
8,O=C(CSc1nc2sc3c(c2c(=O)n1-c1ccccc1)CCCCC3)N/N=C/c1ccc(F)cc1,110%
9,Nc1ccc2c(c1)Cc1cc(N)c(Br)cc1-2,86.4%
10,O=C1c2c(O)ccc(O)c2C(=O)c2c(NCCNCCO)ccc(NCCNCCO)c21,-28.5% (active) and -59.5% (active)
11,CN1CC[C@@H](c2c(O)cc(O)c3c(=O)cc(-c4ccccc4Cl)oc23)[C@@H](O)C1,-29.1% (active)
12,COc1ccc(C(=O)C(O)c2ccc(OC)cc2)cc1 (stereo not given),97.2% and 94.5%
13,COc1ccc(-c2nc(Nc3ccc(F)cc3)nc(Nc3ccc4c(c3)nc(C)n4Cc3ccccc3)n2)cc1,-11.4% (active)
14,N#Cc1ccc(NC(=O)Nc2ccc(Oc3ccc(NC(=O)Nc4ccc(C#N)cc4)cc3)cc2)cc1,-38.5% (active)
15,COC(=O)C(Sc1ccc(Cl)cc1)C1SC(=S)N(Cc2ccccc2)C1=O (stereo not given),76.1%
16,CS(=O)(=O)c1ccc(-c2nc3cc(Cl)ccc3n2CC(=O)NO)cc1,91.9%
17,CCCCCCCC[C@@H]1N[C@@H](C(=O)OC)Cc2c1[nH]c1ccccc21,99%
18,CSc1ccc(SC2c3ccc(C)cc3Oc3nc(N)c(C#N)c(N)c32)cc1 (stereo not given),-52% (active)
19,CC(C(=O)O)n1cc(C#N)c(=O)[nH]c1=O (stereo not given),104% and 90.4%
20,Cc1nc(N)sc1-c1ccnc(Nc2ccc(N3CCOCC3)cc2)n1,43.9%
